A short description of assay [1]: compounds binding Alexa647 anti-His antibody – biochemical, small-molecule microarray, 635 nm fluorescence, artefact control for SMM control protein annotation, primary screen (AID 1128).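 Further: score merges feature fluorescence with signal-to-noise for each printed compound spot.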 The note with it: higher = more signal.
Assay [2] relates to Human papillomavirus type 1a E7 protein (residues 1-88). Briefly: HPV1a E7 small-molecule binders, primary screen, biochemical, small-molecule microarray, residues 1-88, 635 nm (AID 1129). Conditions: small-molecule microarray binding, fluorescence 635 nm; higher = more signal.
Assay [3] addresses Focal adhesion kinase 1 (Homo sapiens) (UniProt Q05397). Put plainly: PTK2 protein binding on printed compound slides – biochemical, small-molecule microarray, 635/667 nm fluorescence, BSA, DTT, primary screen (AID 1130).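 Further: composite of spot emission at 667 nm and signal to noise over triplicate slides.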 Conditions: 635 nm fluorescence, higher = more signal.
The test system of assay [4] is Fibrinogen (Alexa647-labelled). Briefly: Alexa647-fibrinogen binding to printed small molecules – biochemical, small-molecule microarray, 635/667 nm fluorescence, artefact control for SMM control-protein annotation, profiling panel (AID 1131).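 Further: z-score merges 667 nm fluorescence with per-spot signal-to-noise over triplicate slides.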 Conditions: fibrinogen-A647 binding fluorescence, higher = more signal.
The target of assay [5] is Follistatin (Homo sapiens) (UniProt P19883). Briefly: FST protein binding to printed compounds – biochemical, small-molecule microarray, 635/667 nm fluorescence, primary screen (AID 1132). Conditions: 635 nm fluorescence, higher = more signal.
Assay [6] concerns the target Fibroblast growth factor 2 (Homo sapiens) (UniProt P09038). Briefly: basic fibroblast growth factor binding to printed compounds – biochemical, small-molecule microarray, 635/667 nm fluorescence, primary screen (AID 1133). Conditions: FGF2, fluorescence 635/667, higher = more signal.
A short description of assay [7]: JC-1 mitochondrial potential readout, lung cancer cells – cell-based, A549, JC-1 fluorescence, basal, 24 h, 100 nL, profiling panel (AID 1138).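 Further: A549 lung adenocarcinoma cells under basal conditions with no added stimulus; test concentration not given here.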 The note with it: higher = more signal.
Assay [8] has as its system Lefty1. Put plainly: Lefty1 protein binding to printed compounds – biochemical, small-molecule microarray, 635/667 nm fluorescence, primary screen (AID 1139). Conditions: fluorescence 635/667, higher = more signal.
Assay [9] has as its system wheat germ agglutinin (Triticum aestivum), Alexa647-labelled. Briefly: Alexa647-WGA lectin binding to printed small molecules – biochemical, small-molecule microarray, 635/667 nm fluorescence, artefact control for SMM control-protein annotation, profiling panel (AID 1140).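 Further: score merges 667 nm feature emission with signal to noise over triplicate slides.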 Conditions: WGA-A647 binding, 635 nm fluorescence, higher = more signal.
Assay [10] addresses Luciferin 4-monooxygenase (Photinus pyralis) (UniProt P08659). Briefly: inhibition of purified Photinus pyralis luciferase – biochemical, luminescence, purified enzyme, 2006 set, primary screen (AID 1141).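 Further: cell-free assay with purified firefly luciferase at 100 ng per well in PBS; test concentration not given here.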 Conditions: purified firefly luciferase, SteadyGlo luminescence, 30 min; higher = more signal, called active from +8 up or from −8 down.

The source made the active and inactive calls.

Chain of Follistatin (Homo sapiens) (P19883 whole entry, looked up): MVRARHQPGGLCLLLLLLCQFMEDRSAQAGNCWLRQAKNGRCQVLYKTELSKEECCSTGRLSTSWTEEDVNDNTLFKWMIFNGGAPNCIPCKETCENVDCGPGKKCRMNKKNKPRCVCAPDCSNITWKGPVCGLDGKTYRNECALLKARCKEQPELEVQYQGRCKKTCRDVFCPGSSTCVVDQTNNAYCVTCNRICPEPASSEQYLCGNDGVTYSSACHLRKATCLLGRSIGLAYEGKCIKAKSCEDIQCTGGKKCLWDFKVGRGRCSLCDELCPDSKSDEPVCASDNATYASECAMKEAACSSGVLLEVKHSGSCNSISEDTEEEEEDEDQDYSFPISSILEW
Chain of Fibroblast growth factor 2 (Homo sapiens) (P09038 whole entry, looked up): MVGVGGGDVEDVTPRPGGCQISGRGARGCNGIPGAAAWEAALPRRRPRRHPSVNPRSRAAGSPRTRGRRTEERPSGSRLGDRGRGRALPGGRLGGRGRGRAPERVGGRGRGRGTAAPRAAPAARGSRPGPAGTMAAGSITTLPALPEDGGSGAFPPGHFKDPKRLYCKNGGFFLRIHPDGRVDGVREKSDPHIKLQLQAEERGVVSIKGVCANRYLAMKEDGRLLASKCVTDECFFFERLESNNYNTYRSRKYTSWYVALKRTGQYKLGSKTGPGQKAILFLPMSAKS
Chain of Focal adhesion kinase 1 (Homo sapiens) (Q05397 whole entry, looked up): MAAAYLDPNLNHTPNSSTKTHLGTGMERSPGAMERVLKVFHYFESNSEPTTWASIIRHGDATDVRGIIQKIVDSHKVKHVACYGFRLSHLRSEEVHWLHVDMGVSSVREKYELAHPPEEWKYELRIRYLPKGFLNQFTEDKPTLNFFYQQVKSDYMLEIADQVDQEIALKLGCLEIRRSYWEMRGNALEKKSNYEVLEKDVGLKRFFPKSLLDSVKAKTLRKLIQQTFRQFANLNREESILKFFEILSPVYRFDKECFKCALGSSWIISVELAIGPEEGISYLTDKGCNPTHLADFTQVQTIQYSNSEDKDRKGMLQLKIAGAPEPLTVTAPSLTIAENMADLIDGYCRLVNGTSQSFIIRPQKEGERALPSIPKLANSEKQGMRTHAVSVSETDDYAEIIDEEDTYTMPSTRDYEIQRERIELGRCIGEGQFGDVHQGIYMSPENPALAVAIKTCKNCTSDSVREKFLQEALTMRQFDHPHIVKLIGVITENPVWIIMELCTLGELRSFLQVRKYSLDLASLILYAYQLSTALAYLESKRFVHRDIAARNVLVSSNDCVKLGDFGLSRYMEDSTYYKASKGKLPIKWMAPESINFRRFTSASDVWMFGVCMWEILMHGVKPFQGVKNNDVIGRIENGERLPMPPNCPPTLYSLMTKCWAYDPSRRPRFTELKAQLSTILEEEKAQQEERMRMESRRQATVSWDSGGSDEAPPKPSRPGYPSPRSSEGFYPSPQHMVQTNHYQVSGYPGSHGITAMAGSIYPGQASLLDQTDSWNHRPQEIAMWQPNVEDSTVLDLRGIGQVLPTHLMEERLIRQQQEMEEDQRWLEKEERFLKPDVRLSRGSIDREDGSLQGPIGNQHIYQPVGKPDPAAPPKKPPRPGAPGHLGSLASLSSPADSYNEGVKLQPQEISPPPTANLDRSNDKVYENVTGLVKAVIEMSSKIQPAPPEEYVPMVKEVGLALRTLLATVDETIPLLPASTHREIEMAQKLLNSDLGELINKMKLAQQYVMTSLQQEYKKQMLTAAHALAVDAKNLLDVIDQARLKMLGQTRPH
Chain of Luciferin 4-monooxygenase (Photinus pyralis) (P08659 whole entry, looked up): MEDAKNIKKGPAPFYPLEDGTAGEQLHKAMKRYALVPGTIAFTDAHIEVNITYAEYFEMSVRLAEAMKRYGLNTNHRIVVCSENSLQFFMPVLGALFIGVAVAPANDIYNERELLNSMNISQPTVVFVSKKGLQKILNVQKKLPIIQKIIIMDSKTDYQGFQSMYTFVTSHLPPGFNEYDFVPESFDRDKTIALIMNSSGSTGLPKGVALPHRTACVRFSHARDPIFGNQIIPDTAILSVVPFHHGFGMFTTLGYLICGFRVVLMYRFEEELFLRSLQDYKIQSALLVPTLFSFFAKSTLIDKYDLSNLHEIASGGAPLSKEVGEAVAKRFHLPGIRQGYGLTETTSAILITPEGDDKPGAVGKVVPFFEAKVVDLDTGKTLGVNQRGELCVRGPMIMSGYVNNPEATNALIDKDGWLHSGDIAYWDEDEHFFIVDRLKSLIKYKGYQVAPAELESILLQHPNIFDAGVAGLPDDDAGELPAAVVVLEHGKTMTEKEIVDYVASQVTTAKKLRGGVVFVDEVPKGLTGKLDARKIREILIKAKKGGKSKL

As to `O=C1O[C@H](c2ccccc2)[C@H](c2ccccc2)N2[C@H]1[C@@H](C(=O)O)[C@]1(C(=O)Nc3ccc(C#CC4=CCCCC4)cc31)[C@H]2c1ccccc1OCCO`, the composite z-score in [1] stood at 1.76; in [2], 1.23; in [3], 0.827; in assay [4], 0.922; in [5], 1.26; in [6], 1.08. In addition, the results for the composite z-score in [8] and in [9] were 1.63 and 1.18, respectively. Besides, the z-score is -2.56 in assay [7] and -6.51 (inactive) in assay [10].

Consider `COc1cc2c(cc1OC)CN(C(=O)[C@@H]1[C@H]3C(=O)O[C@H](c4ccccc4)[C@H](c4ccccc4)N3[C@H](c3ccc(O)cc3)[C@@]13C(=O)Nc1ccc(C#CC4(O)CCCCCC4)cc13)CC2`, for which the composite z-score turned out to be 2.4 in [1]; 1.25 in assay [2]; 0.592 in [3]; 0.924 in [4]; 1.14 in assay [5]; 1.35 in assay [6]. For the same molecule, the composite z-score worked out at 0.999 in assay [8] and 0.137 in assay [9]. In addition, the z-score in assay [7] was -0.373; in [10], -0.798 (inactive).

In the case of `CCOC(=O)C1=CCC(c2ccccc2)N(S(=O)(=O)CC[Si](C)(C)C)C1` (stereo not given), the composite z-score in assay [1] was 0.149; in [2] it was -0.401; in assay [3], 0.384; in assay [4], -0.325; in assay [5] it was -0.172; in assay [6], -0.617. The composite z-score in [8] was -0.503; in assay [9] it was 0.0225. Further, the values for the z-score in assay [7] and in assay [10] were 3.06 and 1.2 (inactive), respectively.

Consider `[N-]=[N+]=NCc1ccccc1C[C@]1(C(=O)O)N=C(c2ccc(OCCCO)cc2)O[C@H]1c1ccccc1N=[N+]=[N-]`, for which the composite z-score in assay [1] worked out at 0.906; in assay [2], 1.19; in assay [3], 0.532; in assay [4], 0.985; in assay [5] it was 1.1; in assay [6], 0.582. Besides, the composite z-score in assay [8] is 0.354; in [9], 1.2. Moreover, the z-score in [7] was -1.17; in assay [10], -13.8 (active).

As to `COCCOC(=O)N1C(=O)[C@@]2(c3cc(C#CC4=CCCCC4)ccc31)[C@H](C(N)=O)[C@H]1C(=O)O[C@H](c3ccccc3)[C@H](c3ccccc3)N1[C@@H]2c1ccc(OCCO)cc1`, the composite z-score in assay [1] is 2.26; in [2], 1.21; in assay [3], 0.797; in assay [4] it was 0.938; in assay [5], 0.371; in [6] it was 0.925. In addition, the composite z-score in assay [8] came to 0.517; in assay [9] it was 0.773. Moreover, the values for the z-score in [7] and in assay [10] were -1.65 and -1.8 (inactive), respectively.

Regarding `COc1ccc([Si](C)(C)[C@H]2[C@H](CCn3cc([C@H](O)c4ccccc4)nn3)O[C@@]3(C(=O)N(Cc4cccc(N5CCOC5=O)c4)c4ccccc43)[C@@H]2C)cc1`, the composite z-score in [1] stood at 0.0694; in assay [2], 0.679; in assay [3], 0.0871; in assay [4], 0.401; in assay [5] it was 1.28; in assay [6], 0.669. For the same molecule, the composite z-score in assay [8] came to 0.892; in assay [9], 0.22. For the same molecule, the z-score is 0.711 in assay [7] and 0.387 (inactive) in assay [10].

In the case of `O=C1O[C@H](c2ccccc2)[C@H](c2ccccc2)N2[C@H]1[C@@H](C(=O)Nc1nc3ccccc3s1)[C@]1(C(=O)Nc3ccc(C#CCCO)cc31)[C@H]2c1ccc(OCCO)cc1`, the composite z-score amounted to 1.18 in assay [1]; 1.18 in [2]; 0.232 in assay [3]; 0.9 in [4]; 1.43 in assay [5]; 1.15 in [6]. The composite z-score is 1.16 in [8] and 1.04 in assay [9]. Moreover, the z-score in assay [7] is -2.36; in assay [10], -2.97 (inactive).

As to `O=C1OCCC=C[C@H]2OC34C=CCN(CCN5CCOCC5)C(=O)[C@H]3N(CCCCCCO)C(=O)[C@@H]4C12` (stereo not given in full), the composite z-score was 0.626 in assay [1]; -0.525 in assay [2]; 0.604 in [3]; -1 in [4]; -0.061 in [5]; -0.486 in assay [6]. The composite z-score is 0.0839 in assay [8] and -0.255 in [9]. Further, the z-score in assay [7] was 0.884; in [10], -0.892 (inactive).

Consider `COc1ccc(CCNC(=O)[C@@]2(Sc3ccc(C)cc3)CC(=O)N(C3CCCCC3)[C@@H]2c2ccc(CO)cc2I)cc1`, for which the composite z-score stood at 0.949 in [1]; 1.21 in [2]; 0.28 in assay [3]; 0.151 in assay [4]; 0.884 in [5]; 0.535 in assay [6]. Further, the figures for the composite z-score in assay [8] and in [9] were 0.569 and 0.396, respectively. Besides, the z-score in assay [7] was -0.0279; in assay [10] it was 0.645 (inactive).

Consider `N#Cc1ccc(NN2C(C(O)c3c(F)cccc3Cl)C=CC3C(=O)N(c4ccccc4)C(=O)C32)cc1` (stereo not given), for which the composite z-score in [1] was 2.29; in [2], 1.21; in [3], 0.377; in assay [4], 0.973; in [5] it was 1.23; in [6], 0.407. Also, the composite z-score in [8] was -0.0219; in assay [9], 0.997. Also, the values for the z-score in assay [7] and in assay [10] were -0.36 and -0.671 (inactive), respectively.

With `C=CC[C@]12N=C(c3ccc(OCCCO)cc3)O[C@H]1c1ccccc1N(Cc1ccccc1)C2=O`, the composite z-score is 1.74 in assay [1]; 0.998 in [2]; 0.804 in [3]; -0.0608 in assay [4]; 1.29 in assay [5]; 1.34 in assay [6]. For the same molecule, the composite z-score in [8] is -0.0331; in [9], 0.442. In addition, the z-score was -1.21 in [7] and -4.07 (inactive) in assay [10].

Turning to `C=C[C@H](COC(C)=O)N(C(=O)OC(C)(C)C)S(=O)(=O)c1ccc(Br)cc1`, the composite z-score is 1.7 in assay [1]; 0.851 in assay [2]; 0.461 in assay [3]; -0.296 in [4]; 0.867 in [5]; 0.433 in assay [6]. The composite z-score was 0.65 in [8] and 0.233 in assay [9]. The z-score is 0.671 in assay [7] and -1.57 (inactive) in assay [10].

Consider `O=C1O[C@H](c2ccccc2)[C@H](c2ccccc2)N2[C@H]1[C@@H](C(=O)Nc1nc3ccccc3s1)[C@]1(C(=O)Nc3ccc(C#CC4(O)CCCCCC4)cc31)[C@H]2c1ccc(OCCO)cc1`, for which the composite z-score in assay [1] is 2; in assay [2], 1.14; in assay [3], 0.429; in assay [4], 0.976; in [5], 1.43; in assay [6] it was 1.39. Also, the composite z-score in [8] was 1.05; in assay [9], 0.921. Besides, the z-score in assay [7] is -2.27; in assay [10] it was -2.79 (inactive).

For the molecule `C[N+](C)(C)CCCC[C@@H]1NC(=O)[C@@H]2C[C@H](C(=O)NCCCCCN)[C@H](c3cccc(OCCO)c3)N2C1=O`, the composite z-score came out at 0.758 in assay [1]; 0.935 in assay [2]; 0.103 in assay [3]; 0.978 in [4]; 0.597 in [5]; 0.175 in assay [6]. Further, the values for the composite z-score in [8] and in assay [9] were 0.161 and 1.07, respectively. For the same molecule, the z-score in [7] is 0.809; in [10] it was -1.25 (inactive).

Consider `CC(C)(C)OC(=O)CC[C@@]1(C(=O)NCC(O)CO)N=C(c2ccc(OCCCO)cc2)O[C@@H]1c1ccccc1N=[N+]=[N-]` (stereo not given in full), for which the composite z-score in [1] came out at 2.37; in [2], 0.818; in assay [3], 0.94; in assay [4], 0.985; in [5] it was 1.43; in assay [6] it was 0.692. For the same molecule, the composite z-score in [8] was -0.0052; in assay [9] it was 0.96. For the same molecule, the z-score in assay [7] was 1.18; in assay [10], -10.6 (active).

As for `COC(=O)[C@@]1(Cc2ccc(F)cc2)[C@H]2c3cc(C(=O)N4CCCC4)n(Cc4cc(C)n(C)n4)c3C[C@H]2CN1C(=O)c1ccccc1`, the composite z-score in assay [1] is 1.85; in [2], 1.26; in [3], 1.03; in [4], 1.01; in assay [5], 0.392; in [6], -0.47. Moreover, the composite z-score is -0.847 in [8] and 0.628 in assay [9]. The z-score in assay [7] was 0.0507; in [10], 0.609 (inactive).

Values taken from PubChem BioAssay.
